Here are results for 25 molecules from PubChem BioAssay (NCI).

Test in all cases: NCI-60 one-dose screen, 48 h (100 = growth as untreated, 0 = no growth, -100 = all killed)
Conditions in all cases: 10 µM unless noted

Experiment [1] has as its system NCI-H23 lung.
In experiment [2] the test system is NCI-H226 lung.
Experiment [3] relates to NCI-H322M lung.
The test system of experiment [4] is HOP-62 NSCLC.
The test system of experiment [5] is NCI-H460 lung.
For experiment [6], the system named is HOP-92 NSCLC.
The subject of experiment [7] is NCI-H522 lung.
Experiment [8] relates to A549/ATCC NSCLC.
The test system of experiment [9] is 786-0 renal.
Experiment [10] relates to COLO 205 colon.

The panel holds about 83,000 compounds, 20% with a hit somewhere; the sample as a whole holds those more often.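 Method: cells in 96-well plates; compound added at one concentration; 48 h incubation; percent growth measured; values under 10 scored active.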 A number with no mark means an inactive call. Calls of active or inactive are those of the source.

In the case of `CN(C)C(=O)Oc1ccccc1`, the growth in experiment [1] was 104%; in [2], 105%; in [3], 109%; in experiment [4], 96.3%; in [5] it was 97.5%; in experiment [6], 101%. Also, the growth in experiment [7] is 112%; in experiment [8], 103%; in [9] it was 107%; in [10], 112%.
As for `N#C[Se]Cc1cc(-c2ccccc2)n(-c2ccc(S(N)(=O)=O)cc2)n1`, the growth in experiment [1] is -18% (active); in experiment [2], -29.1% (active); in [3] it was -5.66% (active); in [4] it was -87.3% (active); in experiment [5] it was -56.8% (active); in experiment [6], -61.3% (active). In addition, the growth in experiment [7] is -7.38% (active); in experiment [8], -33.1% (active); in experiment [9], -24.7% (active); in experiment [10], -83.4% (active).
As to `CCCCCCCCOC(=O)CCN1CC1`, the growth in [1] is 111%; in [2], 93.5%; in experiment [3], 107%; in [4], 124%; in experiment [5] it was 115%; in experiment [6], 77%. Besides, the growth in experiment [7] is 121%; in experiment [8], 99.1%; in experiment [9], 107%; in [10], 116%.
Take `CC(=O)OC[C@]1(C)C=C2C(=O)[C@](C)(O)C3(CC3)C(C)=C2[C@H]1O`: the growth in experiment [1] was -35.5% (active); in experiment [2] it was -15% (active); in [3] it was -23.1% (active); in experiment [4], -29.4% (active); in experiment [5], -37.4% (active); in experiment [6], -25.8% (active). Further, the growth in experiment [7] was -52.5% (active); in [8], -21.4% (active); in [9], -46.2% (active); in experiment [10], -33.5% (active).
For the molecule `Cn1cccc1C1CC(=O)N(CCC[Se]C#N)C1=O` (stereo not given), the growth is -25.4% (active) in experiment [1]; -46.1% (active) in experiment [2]; 11.1% in experiment [3]; -75.7% (active) in [4]; -0.959% (active) in [5]; -40.8% (active) in [6]. Besides, the growth in experiment [7] is 23.5%; in experiment [8], -38.6% (active); in experiment [9], -73.2% (active); in experiment [10], 70.1%.
For `CN1CCC(c2c[nH]c3ccccc23)C1` (stereo not given), the growth in experiment [1] is 88.9%; in experiment [2], 106%; in experiment [3], 118%; in [4], 84.3%; in experiment [5], 124%; in [6], 92.9%. Further, the growth in [7] is 79.5%; in experiment [8], 122%; in experiment [9], 99.3%; in experiment [10], 108%.
On to `CCC(C)(C)[C@H](NC(=O)[C@H]1CCCCN1C)C(=O)N(C)[C@H](C[C@@H](OC(C)=O)c1nc(C(=O)N[C@@H](Cc2ccccc2)C[C@H](C)C(=O)O)cs1)C(C)C`, for which the growth in experiment [1] is 29.8%; in experiment [2] it was -44.7% (active); in [3] it was 41.5%; in experiment [4], 15%; in experiment [5], 5.25% (active); in experiment [6] it was 19.4%. Also, the growth was -32.1% (active) in [7], 13.1% in [8], 10.8% in experiment [9] and -51.2% (active) in experiment [10].
Turning to `c1ccc(Nc2nc(-c3ccccc3)c[se]2)cc1`, the growth in experiment [1] was 87.2%; in experiment [2] it was 81.4%; in experiment [3], 69.8%; in experiment [4], 69.8%; in experiment [5] it was 100%; in [6], 59.8%. Also, the growth in [7] is 68.6%; in experiment [8] it was 87.5%; in experiment [9], 93%; in [10], 104%.
On to `O=P(Oc1ccc(Cl)cc1)(N1CC1)N1CC1`, for which the growth in experiment [1] is 65.4%; in experiment [2], 87.8%; in experiment [3] it was 99.6%; in [4], 81.3%; in [5], 39.3%; in experiment [6], 81.2%. Also, the growth in [7] is 66.8%; in experiment [8], 60.2%; in experiment [9], 84.5%; in experiment [10], 94.6%.
In the case of `COc1ccc(/C=C\c2cc(OC)c(OC)c(OC)c2)cc1OCC(=O)Nc1nc2ccc(OC(F)(F)F)cc2s1`, the growth in experiment [1] is 35.6%; in [2] it was 74.2%; in experiment [3], 73.6%; in [4], 53.7%; in experiment [5], 12.4%; in experiment [6], 55.9%. Moreover, the growth was 15.8% in experiment [7], 66.5% in experiment [8], 92.6% in experiment [9] and 106% in experiment [10].
Consider `CC(=O)O[C@H](C[C@H](C(C)C)N(C)C(=O)[C@@H](NC(=O)[C@H]1CCCCN1C)C(C)C)c1nc(C(=O)N[C@@H](Cc2ccccc2)C[C@H](C)C(=O)O)c(C)s1`, for which the growth in [1] is 35.9%; in [2], 52.6%; in [3], 52.8%; in experiment [4], 32.1%; in experiment [5], 7.72% (active); in [6], 25.6%. The growth in experiment [7] is -4.18% (active); in experiment [8], 11.9%; in experiment [9], 26.1%; in experiment [10] it was -62.6% (active).
Regarding `CCCCCCCCCCCCCCCCCC1OC[C@H](COC(=O)O[C@@H](C(=O)O[C@H]2C[C@@]3(O)[C@@H](OC(=O)c4ccccc4)[C@@H]4[C@]5(OC(C)=O)CO[C@@H]5C[C@H](O)[C@@]4(C)C(=O)[C@H](OC(C)=O)C(=C2C)C3(C)C)[C@@H](NC(=O)c2ccccc2)c2ccccc2)O1` (stereo not given in full), the growth is 42.7% in [1]; 94.3% in [2]; 47.4% in experiment [3]; 66.3% in experiment [4]; 20.9% in [5]; 75% in [6]. For the same molecule, the growth in experiment [7] is 60.2%; in experiment [8] it was 43.9%; in experiment [9], 91.2%; in experiment [10], 13.3%.
Turning to `C/C(=C\c1ccn(-c2ccccc2N)n1)[C@@H]1C[C@@H]2O[C@]2(C)CCC[C@H](C)[C@H](O)[C@@H](C)C(=O)C(C)(C)[C@@H](O)CC(=O)O1`, the growth in [1] is 20.4%; in [2], 33.8%; in experiment [3], 16.6%; in [4] it was 41.7%; in experiment [5] it was 14.9%; in experiment [6] it was 77.4%. The growth in [7] was 11.7%; in experiment [8], 24.8%; in experiment [9], 17.8%; in [10] it was -4.12% (active).
As to `C[C@@H]1C[C@@]2(C)[C@@H](CC[C@@H]3[C@@H]2CC[C@]2(C)C(=O)CC[C@@H]32)CC1=O`, the growth in [1] was 104%; in experiment [2], 102%; in experiment [3], 96.1%; in [4], 78.9%; in [5], 108%; in [6] it was 71.7%. The growth was 91.9% in experiment [7], 82.7% in [8], 93.2% in experiment [9] and 99.5% in [10].
Turning to `COc1ccc2c(c1)c(-c1nc(-c3cn(C)c4ncccc34)cs1)cn2CCN1CCOCC1`, the growth in [1] was 40.2%; in experiment [2] it was 43%; in experiment [3] it was 62.3%; in experiment [4] it was 12.5%; in experiment [5], 23.9%; in [6] it was 31.3%. In addition, the growth in experiment [7] was 19.9%; in [8], 30.5%; in experiment [9], 44.4%; in experiment [10] it was 33.2%.
As to `CC(C)(C)C(=O)OCOP(=O)(OCOC(=O)C(C)(C)C)C1CCCN(O)C1=O` (stereo not given), the growth in experiment [1] was -13.4% (active); in [2] it was -1.39% (active); in experiment [3], 14.7%; in experiment [4], 18.2%; in [5], 1.85% (active); in [6] it was 7.23% (active). Besides, the growth is -7.58% (active) in experiment [7], 10.8% in experiment [8], 12.4% in experiment [9] and -16.8% (active) in [10].
As to `Fc1cccc(NCOOC2(OOCNc3cccc(F)c3)CCCCC2)c1`, the growth in experiment [1] was 81.9%; in experiment [2], 112%; in [3], 98.6%; in experiment [4], 90.6%; in experiment [5], 104%; in experiment [6] it was 87.3%. Moreover, the growth is 74.9% in experiment [7], 89.6% in [8], 85% in [9] and 118% in [10].
For the molecule `COc1ccc(/C=C\c2cc(OC)c(OC)c(OC)c2)c(NS(=O)(=O)c2ccc(F)cc2)c1O`, the growth was 27.4% in experiment [1]; 35.1% in experiment [2]; 53.6% in experiment [3]; 71.3% in experiment [4]; 5.54% (active) in [5]; 43.3% in experiment [6]. The growth was -18.6% (active) in [7], 23.9% in experiment [8], 18.4% in [9] and 0.893% (active) in experiment [10].
`Nc1ccc(-c2nc3cc(F)ccc3[se]2)cc1F`: the growth was 33.9% in experiment [1]; -13.2% (active) in experiment [2]; 72.6% in experiment [3]; 51.4% in experiment [4]; 11.7% in experiment [5]; 66% in [6]. The growth in [7] was 64.2%; in experiment [8] it was 39.9%; in experiment [9] it was 101%; in experiment [10], 56.2%.
Turning to `CC(=O)O[C@@H]1CC[C@]2(C)[C@H]3CC[C@]4(C)C(=O)CC[C@H]4[C@@H]3C[C@@H]3SC(N)=N[C@@]32C1`, the growth in experiment [1] is 79.6%; in experiment [2] it was 83.4%; in experiment [3], 89.7%; in [4] it was 70.1%; in experiment [5], 38.7%; in experiment [6], 78.8%. Besides, the growth in experiment [7] was 8.26% (active); in experiment [8], 47.4%; in experiment [9] it was 58.8%; in experiment [10] it was 48.8%.
Turning to `CN[C@]1(c2ccccc2Cl)CCCC[C@H]1NCCCN1CCN(C)CC1`, the growth is 109% in experiment [1]; 94.5% in experiment [2]; 106% in experiment [3]; 93.8% in experiment [4]; 110% in [5]; 79.1% in experiment [6]. The growth in experiment [7] was 93.9%; in experiment [8], 98.5%; in [9], 92.2%; in experiment [10], 108%.
Turning to `N#Cc1c(Br)n(C2OC(CO)C(O)C2O)c2ncnc(N)c12` (stereo not given), the growth in experiment [1] is 74.4%; in experiment [2] it was 135%; in experiment [3], 81%; in [4] it was 101%; in [5], 34%; in experiment [6], 52.7%. In addition, the growth in [7] is 60.5%; in experiment [8], 13.4%; in experiment [9], 89.1%; in experiment [10] it was 18.2%.
On to `C[C@@]12CC=C3c4nc(Nc5cccc(O)c5)sc4CC[C@]3(C)[C@H]1CC[C@]1(C)C(=O)CC[C@@H]21`, for which the growth in [1] is 63.7%; in experiment [2], 94.5%; in [3] it was 72.8%; in experiment [4] it was 27.5%; in experiment [5] it was 43.9%; in experiment [6] it was 64.3%. Besides, the growth in [7] was -56.4% (active); in experiment [8], 55.4%; in experiment [9] it was -0.522% (active); in experiment [10], 34.4%.
For the molecule `COP(=O)(OC)C(O)c1ccc(Cl)cc1` (stereo not given), the growth in [1] is 98.8%; in [2], 102%; in experiment [3] it was 84.2%; in experiment [4], 104%; in [5] it was 103%; in [6], 98.1%. Besides, the growth in experiment [7] was 89.1%; in experiment [8], 98.3%; in experiment [9], 101%; in experiment [10], 102%.
With `C[C@]12CC[C@@H]3c4ccc(Oc5nc(N6CC6)nc(N6CC6)n5)cc4CC[C@H]3[C@@H]1CCC2=O`, the growth is 31.6% in experiment [1]; 48.7% in [2]; 44.2% in experiment [3]; 11.7% in experiment [4]; -33.8% (active) in experiment [5]; 104% in [6]. Also, the growth was 31.5% in experiment [7], 24.9% in experiment [8], 32.4% in [9] and 32.5% in experiment [10].
